From the supplement of paper PMC9694430

Legend:
Test in all cases: thermal shift delta Tm vs DMSO control; higher = stronger stabilization (binding)
Details in all cases: 12.5 µM; protein concentration 2 µM
[1] = system: LOC_OS02G45750-cb003
Outline: (§1)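 Rice kinase domain constructs, made in E. coli and purified, were placed in 96-well plates at 2 μM in 19.5 μl of 100 mM potassium phosphate pH 7.5, 150 mM NaCl, 10% glycerol and 5 × SYPRO Orange, with compound in DMSO. A temperature ramp from 25°C to 95°C at 0.05°C/s was used for differential scanning fluorimetry. The melting temperature shift is a triplicate mean compared with DMSO-only protein, derived from Boltzmann fits.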

[2] = system: LOC_OS02G54510-cb004
Outline: as §1

[3] = system: LOC_OS03G04050-cb001
Outline: as §1

[4] = system: LOC_OS03G12390-cb001
Outline: as §1

[5] = system: LOC_OS03G27990-cb004
Outline: as §1

[6] = system: LOC_OS03G50450-cb001
Outline: as §1

[7] = system: LOC_OS03G50810-cb003
Outline: as §1

[8] = system: LOC_OS04G35114-cb001
Outline: as §1

[9] = system: T1, LOC_OS04G38480-cb003
T1 sequence (whole entry): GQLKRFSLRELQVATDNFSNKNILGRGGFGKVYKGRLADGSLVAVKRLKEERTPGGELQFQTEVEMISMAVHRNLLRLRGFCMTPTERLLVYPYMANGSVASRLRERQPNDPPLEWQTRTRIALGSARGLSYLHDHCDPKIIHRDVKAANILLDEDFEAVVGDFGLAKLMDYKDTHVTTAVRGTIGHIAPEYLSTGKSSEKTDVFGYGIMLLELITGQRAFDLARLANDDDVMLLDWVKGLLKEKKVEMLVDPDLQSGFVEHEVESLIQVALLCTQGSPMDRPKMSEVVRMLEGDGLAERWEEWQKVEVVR
Outline: as §1

[10] = system: T2, LOC_OS04G41100-cb001
T2 sequence (whole entry): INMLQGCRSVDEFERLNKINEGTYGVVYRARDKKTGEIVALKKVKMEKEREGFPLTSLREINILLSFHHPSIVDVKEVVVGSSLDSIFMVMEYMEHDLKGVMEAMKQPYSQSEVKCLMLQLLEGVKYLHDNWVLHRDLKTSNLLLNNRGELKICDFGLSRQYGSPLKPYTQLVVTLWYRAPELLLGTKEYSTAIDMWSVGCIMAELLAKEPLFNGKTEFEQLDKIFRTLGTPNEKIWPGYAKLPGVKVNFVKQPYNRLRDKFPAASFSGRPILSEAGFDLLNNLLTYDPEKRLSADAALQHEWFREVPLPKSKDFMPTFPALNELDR
Outline: as §1

[11] = system: LOC_OS04G57630-cb004
Outline: as §1

[12] = system: LOC_OS05G07850-cb002
Outline: as §1

[13] = system: LOC_OS05G16824-cb004
Outline: as §1

[14] = system: LOC_OS05G28520-cb001
Outline: as §1

[15] = system: LOC_OS05G30820-cb001
Outline: as §1

[16] = system: LOC_OS05G43570-cb004
Outline: as §1

[17] = system: LOC_OS06G16330-cb003
Outline: as §1

[18] = system: T3, LOC_OS06G22820-cb001
T3 sequence (whole entry): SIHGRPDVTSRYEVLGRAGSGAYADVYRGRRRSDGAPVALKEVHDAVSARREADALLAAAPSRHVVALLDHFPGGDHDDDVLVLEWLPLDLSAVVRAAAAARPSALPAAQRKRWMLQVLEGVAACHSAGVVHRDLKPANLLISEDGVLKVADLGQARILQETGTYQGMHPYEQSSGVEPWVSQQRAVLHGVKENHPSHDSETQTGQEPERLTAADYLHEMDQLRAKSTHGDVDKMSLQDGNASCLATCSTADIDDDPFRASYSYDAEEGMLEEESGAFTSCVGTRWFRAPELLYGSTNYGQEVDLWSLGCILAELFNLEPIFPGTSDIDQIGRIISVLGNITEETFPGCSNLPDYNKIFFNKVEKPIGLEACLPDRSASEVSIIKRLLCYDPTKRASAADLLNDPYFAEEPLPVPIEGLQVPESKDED
Outline: as §1

[19] = system: LOC_OS07G06570-cb004
Outline: as §1

[20] = system: LOC_OS07G07230-cb001
Outline: as §1
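Note: purified Escherichia coli-expressed rice kinase domain construct.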

LOC_OS06G16330-cb003, sequence (as listed by the source): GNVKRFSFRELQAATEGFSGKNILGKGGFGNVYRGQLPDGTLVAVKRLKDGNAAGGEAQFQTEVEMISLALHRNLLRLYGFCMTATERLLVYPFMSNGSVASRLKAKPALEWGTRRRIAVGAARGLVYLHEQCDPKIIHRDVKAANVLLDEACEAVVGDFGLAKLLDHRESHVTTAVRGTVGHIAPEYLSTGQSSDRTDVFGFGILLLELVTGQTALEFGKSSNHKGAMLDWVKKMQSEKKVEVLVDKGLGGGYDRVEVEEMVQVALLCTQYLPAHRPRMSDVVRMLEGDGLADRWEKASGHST

Row | SMILES | thermal shift delta Tm [1] | thermal shift delta Tm [2] | thermal shift delta Tm [3] | thermal shift delta Tm [4] | thermal shift delta Tm [5] | thermal shift delta Tm [6] | thermal shift delta Tm [7] | thermal shift delta Tm [8] | thermal shift delta Tm [9] | thermal shift delta Tm [10] | thermal shift delta Tm [11] | thermal shift delta Tm [12] | thermal shift delta Tm [13] | thermal shift delta Tm [14] | thermal shift delta Tm [15] | thermal shift delta Tm [16] | thermal shift delta Tm [17] | thermal shift delta Tm [18] | thermal shift delta Tm [19] | thermal shift delta Tm [20]
1 | CCNC(=O)Nc1ccc(-c2nc(N3CCOC[C@@H]3C)c3c(n2)C(C)(C)S(=O)(=O)C3)cc1 | 0.42 °C | 0.08 °C | 0.36 °C | 0.06 °C | 0.16 °C | 0.41 °C | 0.16 °C | 0.29 °C | 1.39 °C | 0.2 °C | -0.03 °C | 1.34 °C | 0.19 °C | 0.25 °C | 0.2 °C | 0.77 °C | -0.15 °C | 0.67 °C | 1.9 °C | 0.66 °C
2 | CC(C)(O)CC(=O)NCCn1ccc2ncnc(Nc3ccc(Oc4cccc(C(F)(F)F)c4)c(Cl)c3)c21 | 0.62 °C | -0.25 °C | 0.51 °C | 1.74 °C | 0.47 °C | 0.94 °C | 1.03 °C | 0.12 °C | 1.78 °C | 0.52 °C | 1.06 °C | 0.82 °C | 2.1 °C | -0.31 °C | 0.35 °C | 1.03 °C | 0.72 °C | 1.33 °C | 0.78 °C | -1.32 °C
3 | CN1C(=O)[C@@H](NC(=O)c2n[nH]c(Cc3ccccc3)n2)COc2ccccc21 | 0.85 °C | -0.02 °C | 0.45 °C | 0.81 °C | 0.38 °C | 0.66 °C | 0.57 °C | -0.51 °C | 2 °C | 0.34 °C | 0.41 °C | 0.32 °C | 2.34 °C | -0.04 °C | 0.15 °C | 0.36 °C | 0.02 °C | 0.48 °C | 1.77 °C | 0.47 °C
4 | c1cc(-c2cnn3cc(-c4ccc(OCCN5CCCCC5)cc4)cnc23)ccn1 [Dorsomorphin 2HCl] | 15.2 °C | 0.73 °C | 0.67 °C | 1.8 °C | 9.39 °C | 1.81 °C | 7.51 °C | 9.17 °C | 3.72 °C | 3.16 °C | 6.96 °C | 9.81 °C | 12.6 °C | 3.18 °C | 1.22 °C | 0.81 °C | 8.76 °C | 0.18 °C | 1.04 °C | 1.17 °C
5 | O=c1ncn2nc(Sc3ccc(F)cc3F)ccc2c1-c1c(Cl)cccc1Cl | 0.54 °C | -0.07 °C | 0.23 °C | 0.07 °C | -0.01 °C | 0.15 °C | 0.34 °C | 0.66 °C | 1.17 °C | 0.55 °C | 0.07 °C | 0.12 °C | 0.83 °C | 0.17 °C | 0.49 °C | 0.49 °C | -0.01 °C | 0.66 °C | 0.75 °C | 0.14 °C
6 | Cn1cc(-c2ccc3c(c2)CCN3C(=O)Cc2cccc(C(F)(F)F)c2)c2c(N)ncnc21 | 4.4 °C | 2.71 °C | 0.45 °C | 0.39 °C | 0.12 °C | 0 °C | 0.95 °C | 2.08 °C | 1.08 °C | 1.28 °C | 1.69 °C | 6.67 °C | 1.91 °C | 0.55 °C | 0.78 °C | 0.46 °C | 2.76 °C | 0.97 °C | 0.97 °C | 4.19 °C
7 | COc1cc(C(=O)N2CCC(N3CCN(C)CC3)CC2)ccc1Nc1ncc2c(n1)N(C)c1ccccc1C(=O)N2C | 1.73 °C | 0.29 °C | 0.41 °C | 3.59 °C | 0.46 °C | 0.37 °C | 0.68 °C | 0.65 °C | 3.81 °C | 0.27 °C | 0.47 °C | 4.15 °C | -2.69 °C | 0.06 °C | 0.42 °C | -1.79 °C | 0.93 °C | 0.32 °C | 0.88 °C | 0.74 °C
8 | CN1CCC(COc2cnc(-c3cccc(Cn4nc(-c5cccc(C#N)c5)ccc4=O)c3)nc2)CC1 | -0.03 °C | -0.06 °C | 0.23 °C | -0.02 °C | 0.03 °C | 0.11 °C | 0.09 °C | 1.33 °C | 0.26 °C | 0.35 °C | 0.46 °C | 0.61 °C | -1.27 °C | 0.69 °C | 0.42 °C | 0.46 °C | 0.55 °C | 0.49 °C | 1.28 °C | 0.18 °C
9 | CNC(=O)c1cccc(-c2ccc3c(N4CCOC[C@@H]4C)nc(N4CCOC[C@@H]4C)nc3n2)c1 [Vistusertib (AZD2014)] | 0.21 °C | 0.04 °C | 0.18 °C | -0.33 °C | 0.11 °C | 0.09 °C | 0.06 °C | -0.19 °C | 0.96 °C | 0.11 °C | -0.14 °C | 0.07 °C | -6.13 °C | -0.26 °C | 0.67 °C | 0.5 °C | 0.19 °C | 0.59 °C | 0.64 °C | 0.29 °C
10 | COc1cc2c(Oc3ccc4[nH]c(C)cc4c3F)ncnc2cc1OCCCN1CCCC1 [Cediranib (AZD2171)] | 1.17 °C | -0.01 °C | 0.25 °C | 1.5 °C | 0.44 °C | -0.12 °C | 2.04 °C | 5.53 °C | 0.23 °C | 0.71 °C | 0.99 °C | 1.23 °C | 1.08 °C | -0.22 °C | 0.46 °C | 0.17 °C | -0.02 °C | 0.55 °C | 0.63 °C | 0.34 °C
11 | O=C(NOC[C@H](O)CO)c1ccc(F)c(F)c1Nc1ccc(I)cc1F | 0.77 °C | 0.16 °C | 0.43 °C | 0.47 °C | 0.21 °C | 0.26 °C | 0.28 °C | -0.05 °C | 0.76 °C | 0.78 °C | -0.16 °C | -0.38 °C | 0.88 °C | 0.62 °C | 0.37 °C | 1.5 °C | 0.23 °C | 1.03 °C | 1.11 °C | 0.26 °C
12 | CN(C)Cc1cccc(N=C(c2ccccc2)c2c(O)[nH]c3cc(C(=O)N(C)C)ccc23)c1 | 4.33 °C | 0.4 °C | 0.44 °C | 0.66 °C | 1.19 °C | 0.55 °C | 2.45 °C | 5.85 °C | 0.55 °C | 0.45 °C | 0.46 °C | 5.73 °C | 3.8 °C | -0.08 °C | 0.49 °C | 0.76 °C | 0.77 °C | 0.98 °C | 0.59 °C | -0.37 °C
13 | COc1cc(OC)c(/C=C/S(=O)(=O)Cc2ccc(OC)c(NCC(=O)O)c2)c(OC)c1 | 0.52 °C | 0.14 °C | 0.35 °C | 0.36 °C | 0.04 °C | 0.44 °C | 0.25 °C | 0.47 °C | 1.33 °C | 0.67 °C | 0.06 °C | 0.2 °C | -0.41 °C | 0.21 °C | 0.62 °C | 0.71 °C | -0.1 °C | 0.75 °C | 0.87 °C | 0.29 °C
